CF NFkB block: inhibitors of cystic fibrosis induced NF-kB | KKLEB NF-kB-GFP reporter, PAF-induced, GFP fluorescence overnight | inhibition, % at 5 µM | hit rate 0.86% among 360,000;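 active = at least 50% inhibition at 5 µM, scaled per plate between neutral and stimulator controls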;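 also: PAF is a Pseudomonas aeruginosa culture filtrate used as stimulus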
EWS-Fli block: blocks EWS/Fli oncoprotein-driven transcription. inhibition, % at 12.6 µM. AID 651661. A673 NR0B1-luciferase reporter, viability-normalised. hit rate 0.67% among 350,000;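 active = mean inhibition of at least 50% after viability correction, with every replicate also passing that limit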;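 also: firefly luciferase signal divided by Alamar Blue viability fluorescence both relative to DMSO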
HIF-2a inh: blocks HIF-2a reporter activity. 786-0 RCC cells HIF-2a reporter, luciferase luminescence, overnight. inhibition, % at 18.8 µM. hit rate 0.72% among 360,000;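 active = inhibition of the luminescence signal of 40% or more relative to plate controls, in a single-dose primary screen at 18.75 µM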
KKLEB cytotox: counter-screen for CF NF-kB inhibitors: cytotoxicity; KKLEB CF airway cells viability, ATPlite luminescence, overnight; active compounds read low; cells stimulated with P. aeruginosa culture filtrate; activity change (cytotoxicity), % at 5 µM; hit rate 0.36% among 360,000;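 active = corrected activity change at or below -50% at 5 µM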
PAX8 reporter: PAX8 transcriptional activity inhibition; AID 652154; inhibition, % at 12.6 µM; RMG-I TPO-luciferase reporter, SteadyGlo, 24 h; hit rate 1.2% among 360,000;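 active = mean replicate inhibition at least 60% with every replicate also reaching 60%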;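 also: luciferase light reporting Pax8 driven TPO promoter activity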
CF NFkB inh conf: confirmation of cystic fibrosis induced NF-kB inhibitors; shares compounds with CF NFkB block; KKLEB CF airway cells, PAF-induced NF-kB-GFP fluorescence, overnight; inhibition, % at 5 µM; hit rate 64% among 1,300; in the data active = inhibition above about 40%;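 also: stimulus PAF is a Pseudomonas aeruginosa filtrate and not platelet activating factor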
Mdm2 MdmX conf: confirmation of inhibitors of human Mdm2/MdmX interaction, set 2; shares compounds with HIF-2a inh; SaOS-2 split-luciferase Mdm2/MdmX complementation, luminescence; inhibition, % at 8 µM; hit rate 99% among 740;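 active = mean inhibition of the luminescence signal across two replicates at or above 26 percent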
Target sequence (O15151 whole entry, looked up): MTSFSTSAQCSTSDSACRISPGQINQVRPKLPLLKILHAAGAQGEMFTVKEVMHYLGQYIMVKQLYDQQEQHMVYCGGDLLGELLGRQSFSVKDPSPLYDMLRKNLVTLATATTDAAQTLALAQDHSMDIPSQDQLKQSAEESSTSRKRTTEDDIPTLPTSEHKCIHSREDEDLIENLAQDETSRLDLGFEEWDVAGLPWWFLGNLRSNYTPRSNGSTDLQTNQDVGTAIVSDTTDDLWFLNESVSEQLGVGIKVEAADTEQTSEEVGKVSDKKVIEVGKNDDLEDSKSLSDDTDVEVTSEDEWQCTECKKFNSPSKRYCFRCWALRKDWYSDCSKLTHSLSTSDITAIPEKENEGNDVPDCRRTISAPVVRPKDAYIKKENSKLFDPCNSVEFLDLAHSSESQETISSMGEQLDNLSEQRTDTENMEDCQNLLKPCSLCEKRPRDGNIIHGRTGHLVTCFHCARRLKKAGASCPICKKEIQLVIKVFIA
Target sequence (Q00987 whole entry, looked up): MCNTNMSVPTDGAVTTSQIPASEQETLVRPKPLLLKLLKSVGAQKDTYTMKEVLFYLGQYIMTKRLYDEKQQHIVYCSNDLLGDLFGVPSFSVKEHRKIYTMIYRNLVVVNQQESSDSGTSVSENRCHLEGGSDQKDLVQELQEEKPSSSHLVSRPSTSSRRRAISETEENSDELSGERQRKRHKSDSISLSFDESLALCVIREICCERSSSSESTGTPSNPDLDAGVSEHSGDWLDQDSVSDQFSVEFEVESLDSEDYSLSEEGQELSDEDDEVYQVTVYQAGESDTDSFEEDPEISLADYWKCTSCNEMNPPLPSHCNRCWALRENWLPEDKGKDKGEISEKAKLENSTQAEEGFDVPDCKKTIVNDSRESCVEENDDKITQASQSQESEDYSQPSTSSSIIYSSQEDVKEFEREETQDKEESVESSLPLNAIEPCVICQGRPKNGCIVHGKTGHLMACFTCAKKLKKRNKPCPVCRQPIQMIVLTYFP
HIF-2a conf: confirmation of HIF-2a inhibitors; hit rate 56% among 1,800; shares compounds with HIF-2a inh; 786-0 RCC cells, HIF-2a luciferase reporter luminescence, overnight; inhibition, % at 18.8 µM;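 active = mean inhibition across four replicates of at least 40 percent at the single tested concentration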
HIF-1a counter: HIF-1a inhibition counter-screen for HIF-2a hits. shares compounds with HIF-2a inh. MiaPaCa-2 HIF-1a luciferase reporter, desferoxamine, overnight. inhibition, % at 18.8 µM. hit rate 72% among 1,800;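 active = mean inhibition of the reporter signal across four replicates at the single tested dose of 50% or more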
Large screens that a line does not name were inactive (follow-up assays come after a bar, where shown). In the library only some 2.1% were active in any assay of this set; here they are far more common.

O=C(Cc1cccnc1)N1CCCCN2[C@H](CO)[C@H](c3ccc(C#CC4(O)CCCC4)cc3)[C@H]2C1	none (no result: CF NFkB block, HIF-2a inh, KKLEB cytotox)
COc1ccc(C(c2nnnn2-c2c(C)cccc2C)N2CCC(n3c(=O)[nH]c4ccccc43)CC2)cc1 (stereo unspecified)	CF NFkB block 60 | CF NFkB inh conf inactive
COc1cc(C2c3cc4c(cc3CC3COC(=O)C32)OCO4)cc(OC)c1O (stereo unspecified)	CF NFkB block 54, PAX8 reporter 75 | CF NFkB inh conf 71
CC(C)NC(=O)N1[C@@H]2Cn3c(ccc(-c4cccc(C(=O)N(C)C)c4)c3=O)[C@H]1[C@@H](C(=O)O)[C@@H]2CO	none (no result: CF NFkB block, HIF-2a inh, KKLEB cytotox, PAX8 reporter)
O=C(CCn1nc(-c2ccc(Cl)cc2)ccc1=O)N1CCC2(CC1)OCCO2	none
C=CC[C@@H](CC/C=C/C=C/CC/C=C\[C@@H]1CSC([C@@H]2C[C@@H]2C)=N1)OC	CF NFkB block 54 (no result: EWS-Fli block, PAX8 reporter) | CF NFkB inh conf 48
CC(=O)OCC12CC(OC(=O)CC(C)C)C(C)=CC1OC1C(O)C(OC(C)=O)C2(C)C12CO2 (stereo unspecified)	CF NFkB block 93, HIF-2a inh 82, KKLEB cytotox -63, PAX8 reporter 102 | HIF-2a conf 79 | HIF-1a counter 102
Cc1cccc(C)c1-n1nnnc1C(c1ccccc1OC(F)(F)F)N1CCC(n2c(=O)[nH]c3ccccc32)CC1 (stereo unspecified)	CF NFkB block 73 | CF NFkB inh conf inactive
COC(=O)[C@@H]1[C@@H](CO)[C@@H]2Cn3c(ccc(-c4ccccc4)c3=O)[C@H]1N2CCc1ccccc1	none (no result: CF NFkB block, HIF-2a inh, KKLEB cytotox, PAX8 reporter)
O=C1NC2C(=CC(O)C(O)C2O)c2cc3c(c(O)c21)OCO3 (stereo unspecified)	CF NFkB block 89, EWS-Fli block 54, HIF-2a inh 85, KKLEB cytotox -64 (no result: PAX8 reporter) | HIF-2a conf 84 | HIF-1a counter 106
C=CCCC[C@@H]1OC(=O)CNC(=O)C([C@@H](C)CC)NC(=O)[C@@H]2CCCN2C(=O)C([C@@H](C)CC)OC(=O)[C@H](Cc2ccccc2)N(C)C(=O)[C@H](C(C)C)NC(=O)C1(C)C (stereo partly specified)	HIF-2a inh 82 | HIF-2a conf inactive | HIF-1a counter 104
COc1ccc2c(c1OC)C(=O)OC2C1c2cc3c(cc2CCN1C)OCO3 (stereo unspecified)	none
C=C1C(=O)OC2CC3(C)OC3C3OC3C3=CC(OC3=O)C12 (stereo unspecified)	CF NFkB block 88, EWS-Fli block 58, HIF-2a inh 61 (no result: PAX8 reporter) | CF NFkB inh conf 61 | HIF-2a conf 68 | HIF-1a counter inactive
Cc1cccc(S(=O)(=O)N2[C@@H]3c4ccc(-c5cccc(F)c5)c(=O)n4C[C@H]2[C@H](CO)[C@H]3C(=O)O)c1	none (no result: CF NFkB block, HIF-2a inh, KKLEB cytotox)
O=C(O)[C@H]1[C@H](CO)[C@H]2Cn3c(ccc(C4=CCCCC4)c3=O)[C@@H]1N2C(=O)Cc1ccccn1	none (no result: CF NFkB block, HIF-2a inh, KKLEB cytotox)
N#Cc1cccc(-c2ccc([C@@H]3[C@H]4CN(C(=O)Cc5ccncc5)CCCCN4[C@H]3CO)cc2)c1	none (no result: CF NFkB block, EWS-Fli block, HIF-2a inh, KKLEB cytotox)
O=C1CNC[C@H]2[C@@H](c3ccc(Br)cc3)[C@H](CO)N12	none (no result: CF NFkB block, HIF-2a inh, KKLEB cytotox)
Cc1nc2cc(-c3ccc(Cl)cc3)nn2c(C)c1CCC(=O)N1CCC2(CC1)OCCO2	HIF-2a inh 81 (no result: EWS-Fli block) | HIF-2a conf 89 | HIF-1a counter 68
N#CC1c2ccccc2-n2nncc2CN1Cc1cc(Cl)cc(Cl)c1 (stereo unspecified)	CF NFkB block 90, EWS-Fli block 62, HIF-2a inh 93, PAX8 reporter 106 | CF NFkB inh conf 116 | HIF-2a conf 98 | HIF-1a counter 107
COc1ccc(CCNC2CCCCC2)cc1	none
COc1ccc(C[C@H]2NC[C@H](O)[C@H]2OC(C)=O)cc1	CF NFkB block 88, EWS-Fli block 66, HIF-2a inh 91, PAX8 reporter 103 | CF NFkB inh conf 116
O=C(O)[C@@H]1[C@@H](CO)[C@@H]2Cn3c(ccc(-c4ccncc4)c3=O)[C@H]1N2C(=O)C1CCCCC1	none (no result: CF NFkB block, HIF-2a inh, KKLEB cytotox, PAX8 reporter)
C=C1C(=O)O[C@@H]2C[C@@H](C)[C@H]3C=CC(=O)[C@]3(O)C[C@@H]12	none
CCCCn1c(=O)c(C(=O)NCc2ccc(Cl)cc2)c(O)c2ccccc21	none
C=C1C(=O)OC2CC3(C)OC3CCC(C)=CC(OC(C)=O)C12 (stereo unspecified)	CF NFkB block 91, PAX8 reporter 95 | CF NFkB inh conf 89
CCCNC(=O)[C@@H]1[C@@H](CO)[C@@H]2Cn3c(cccc3=O)[C@@H]2N1C	none (no result: CF NFkB block, HIF-2a inh, KKLEB cytotox)
O=[N+]([O-])c1ccc(N2CCOCC2)c2c1no[n+]2[O-]	CF NFkB block 84, HIF-2a inh 69, KKLEB cytotox -92, PAX8 reporter 98 | HIF-2a conf 58 | HIF-1a counter 101
COc1cc2c3c(c1OC)-c1cc(O)ccc1CC3NCC2 (stereo unspecified)	none (no result: EWS-Fli block, PAX8 reporter)
CCCCN=C[C@]12CCC(O)CC1(O)CCC1[C@@H]2CC[C@]2(C)[C@H](C3C=CC(=O)O3)CCC12O (stereo partly specified)	CF NFkB block 99, EWS-Fli block 73, HIF-2a inh 55, KKLEB cytotox -72, PAX8 reporter 107 | Mdm2 MdmX conf 82 | HIF-2a conf inactive | HIF-1a counter 104
O=C1NC2C(O)C(O)C(O)C(O)C2c2cc3c(c(O)c21)OCO3 (stereo unspecified)	CF NFkB block 86, EWS-Fli block 56, HIF-2a inh 66, PAX8 reporter 105 | HIF-2a conf 70 | HIF-1a counter 105
COC(=O)[C@H]1[C@H](CO)[C@H]2Cn3c(ccc(-c4cccc(OC)c4)c3=O)[C@@H]1N2C(=O)c1ccccc1F	none (no result: CF NFkB block, HIF-2a inh, KKLEB cytotox)
N#CSCC(=O)N1c2ccccc2CCc2ccccc21	CF NFkB block 59, HIF-2a inh 41 (no result: EWS-Fli block) | HIF-2a conf inactive | HIF-1a counter 72
COc1cc2c(c(OC)c1OC)-c1ccc(O)cc1C(NC(C)=O)CC2 (stereo unspecified)	CF NFkB block 67, PAX8 reporter 80 | CF NFkB inh conf 88
CCCC#Cc1ccc([C@H]2[C@@H](CO)N3CCCCN(C(=O)Cc4ccccn4)C[C@H]23)cc1	none (no result: CF NFkB block, HIF-2a inh, KKLEB cytotox)

High-throughput results (PubChem)
